Results reported in the supplement of paper PMC10849652.
About 8,800 targets were measured; listed, in parts, are those with a hit and a random draw of the rest. About 0.5% of all pairs of compound and target were hits.

What was measured:
Test in all cases: log2 fold change, soluble protein after heating vs DMSO (PISA); higher = thermal stabilisation; K562 lysate, 10 uM; active = over 0.2 and 3.5 SD of the protein, either way, in both replicates (recomputed)
[1] = compound: C1=CC=C(C=C1)[C@H](COC2=CC3=C(C=C2)NC(=O)N3)NC(=O)C4=CC=CN(C4=O)CC5=CC(=C(C=C5)F)F
Outline: (§1)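 To prepare the extract, K562 pellets were dounce-homogenised in PBS pH 7.4 with 1 mM MgCl2, giving crude material at 1 mg/mL protein. This was treated with 10 μM compound for 30 min, then heated in aliquots for 3 min over 48°C-58°C before pooling and addition of NP-40 to 0.5% at 4°C. Centrifugation at 21,000xg for 90 min left soluble protein in the supernatant, which TMTpro 16plex LC-MS/MS quantified with equalised channel sums. Results are log-two fold changes in thermal stability compared with solvent controls, from duplicates.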

[2] = compound: CC1=C(SC2=C1C(=N[C@H](C3=NN=C(N32)C)CC(=O)N)C4=CC=C(C=C4)Cl)C
Outline: as §1

[3] = compound: CC1=C2C(=CC=C1)N=C(N(C2=O)C3=CC=CC=C3C)CN4C=NC5=C(N=CN=C54)N
Outline: as §1

[4] = compound: Cc1sc2c(c1C)C(c1ccc(Cl)cc1)=N[C@@H](CC(=O)OC(C)(C)C)c1nnc(C)n1-2
Outline: as §1

[5] = compound: c1ccc([C@@H]2C[C@H]2NC2CCNCC2)cc1
Outline: as §1

Measured: log2 fold change

UBA1 (UniProt P22314)
inactive: [1] -0.018 | [2] 0.043 | [3] 0 | [4] 0.045 | [5] 0.04

TPD52L2 isoform 7 (UniProt O43399)
inactive: [1] 0.046 | [2] -0.036 | [3] -0.024 | [4] 0.024 | [5] -0.058

TRAPPC10 (UniProt P48553)
Sequence of UniProt P48553 (P48553 whole entry, looked up): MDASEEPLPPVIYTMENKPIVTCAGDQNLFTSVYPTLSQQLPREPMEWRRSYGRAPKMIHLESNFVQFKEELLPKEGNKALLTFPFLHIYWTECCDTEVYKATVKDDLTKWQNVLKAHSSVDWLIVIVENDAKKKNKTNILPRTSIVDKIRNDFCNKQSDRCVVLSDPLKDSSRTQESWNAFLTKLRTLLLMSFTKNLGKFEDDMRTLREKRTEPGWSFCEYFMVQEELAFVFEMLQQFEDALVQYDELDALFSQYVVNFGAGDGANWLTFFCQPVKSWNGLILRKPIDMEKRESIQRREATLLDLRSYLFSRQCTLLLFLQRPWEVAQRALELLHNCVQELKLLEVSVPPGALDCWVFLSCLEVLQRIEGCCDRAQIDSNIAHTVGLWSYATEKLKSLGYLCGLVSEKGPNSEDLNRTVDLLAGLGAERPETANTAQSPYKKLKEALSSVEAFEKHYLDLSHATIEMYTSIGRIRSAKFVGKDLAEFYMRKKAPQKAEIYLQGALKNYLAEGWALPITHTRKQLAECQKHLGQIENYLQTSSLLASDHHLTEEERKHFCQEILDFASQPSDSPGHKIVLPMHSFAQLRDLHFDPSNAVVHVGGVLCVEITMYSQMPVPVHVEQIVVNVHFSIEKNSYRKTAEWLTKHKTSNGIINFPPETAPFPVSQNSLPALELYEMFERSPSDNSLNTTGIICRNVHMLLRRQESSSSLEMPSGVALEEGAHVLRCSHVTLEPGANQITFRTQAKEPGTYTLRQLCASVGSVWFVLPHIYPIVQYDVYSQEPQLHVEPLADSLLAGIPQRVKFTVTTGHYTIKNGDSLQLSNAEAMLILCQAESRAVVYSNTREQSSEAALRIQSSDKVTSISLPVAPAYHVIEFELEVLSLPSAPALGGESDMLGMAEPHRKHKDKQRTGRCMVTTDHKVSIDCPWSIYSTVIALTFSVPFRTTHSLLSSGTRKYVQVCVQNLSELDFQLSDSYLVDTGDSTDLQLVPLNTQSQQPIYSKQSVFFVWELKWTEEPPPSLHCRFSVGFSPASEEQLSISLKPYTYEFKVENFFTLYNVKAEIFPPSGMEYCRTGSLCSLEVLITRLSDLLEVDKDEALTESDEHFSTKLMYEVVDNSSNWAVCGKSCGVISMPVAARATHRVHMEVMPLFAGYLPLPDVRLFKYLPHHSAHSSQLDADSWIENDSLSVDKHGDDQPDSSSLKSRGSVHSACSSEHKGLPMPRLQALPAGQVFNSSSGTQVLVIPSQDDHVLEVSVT
inactive: [1] -0.014 | [2] -0.015 | [3] 0.033 | [4] -0.004 | [5] -0.012

TUBB2A (UniProt Q13885)
inactive: [1] 0.017 | [2] 0.01 | [3] 0 | [4] 0.003 | [5] -0.015

TBL2 (UniProt Q9Y4P3)
inactive: [1] 0.01 | [2] 0.057 | [3] 0.033 | [4] 0.039 | [5] 0.071

TPM1 (UniProt H7BYY1)
inactive: [1] -0.028 | [2] 0.017 | [3] 0.059 | [4] 0.031 | [5] 0.023

TRIM65 (UniProt Q6PJ69)
inactive: [1] 0.051 | [2] -0.085 | [3] -0.016 | [4] 0.012 | [5] 0.039

TUBB3 (UniProt Q13509)
Sequence of UniProt Q13509 (Q13509 whole entry, looked up): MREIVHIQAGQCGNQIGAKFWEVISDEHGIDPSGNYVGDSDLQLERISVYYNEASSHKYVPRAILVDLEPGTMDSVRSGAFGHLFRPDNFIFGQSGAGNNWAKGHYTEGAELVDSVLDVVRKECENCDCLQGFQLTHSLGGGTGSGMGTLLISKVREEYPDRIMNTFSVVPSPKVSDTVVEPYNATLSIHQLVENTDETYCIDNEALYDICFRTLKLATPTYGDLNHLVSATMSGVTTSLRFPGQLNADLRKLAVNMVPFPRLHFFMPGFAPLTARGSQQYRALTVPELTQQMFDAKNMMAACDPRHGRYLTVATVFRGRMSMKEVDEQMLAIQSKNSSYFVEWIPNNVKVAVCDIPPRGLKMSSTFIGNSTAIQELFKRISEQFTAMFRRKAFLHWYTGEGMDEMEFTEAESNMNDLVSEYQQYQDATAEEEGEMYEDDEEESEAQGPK
inactive: [1] 0.014 | [2] -0.005 | [3] 0.008 | [4] 0.008 | [5] 0.01

UBL5 (UniProt Q9BZL1)
inactive: [1] 0.063 | [2] 0.008 | [3] -0.06 | [4] 0.005 | [5] -0.167

TRIM56 (UniProt Q9BRZ2)
inactive: [1] -0.057 | [2] -0.009 | [3] 0.076 | [4] 0.003 | [5] 0.099

TUBGCP5 (UniProt Q96RT8)
inactive: [1] -0.209 | [2] 0.088 | [3] 0.039 | [4] -0.093 | [5] 0.071

UFM1 (UniProt P61960)
inactive: [1] 0.015 | [2] -0.085 | [3] -0.103 | [4] -0.019 | [5] 0.297

UBE4A isoform 2 (UniProt Q14139)
inactive: [1] -0.016 | [2] -0.041 | [3] 0.003 | [4] 0.043 | [5] 0.051

TCAF2 (UniProt A6NFQ2)
inactive: [1] 0.159 | [2] 0.091 | [3] 0.027 | [4] 0.007 | [5] 0.042

TBRG4 (UniProt Q969Z0)
Sequence of UniProt Q969Z0 (Q969Z0 whole entry, looked up): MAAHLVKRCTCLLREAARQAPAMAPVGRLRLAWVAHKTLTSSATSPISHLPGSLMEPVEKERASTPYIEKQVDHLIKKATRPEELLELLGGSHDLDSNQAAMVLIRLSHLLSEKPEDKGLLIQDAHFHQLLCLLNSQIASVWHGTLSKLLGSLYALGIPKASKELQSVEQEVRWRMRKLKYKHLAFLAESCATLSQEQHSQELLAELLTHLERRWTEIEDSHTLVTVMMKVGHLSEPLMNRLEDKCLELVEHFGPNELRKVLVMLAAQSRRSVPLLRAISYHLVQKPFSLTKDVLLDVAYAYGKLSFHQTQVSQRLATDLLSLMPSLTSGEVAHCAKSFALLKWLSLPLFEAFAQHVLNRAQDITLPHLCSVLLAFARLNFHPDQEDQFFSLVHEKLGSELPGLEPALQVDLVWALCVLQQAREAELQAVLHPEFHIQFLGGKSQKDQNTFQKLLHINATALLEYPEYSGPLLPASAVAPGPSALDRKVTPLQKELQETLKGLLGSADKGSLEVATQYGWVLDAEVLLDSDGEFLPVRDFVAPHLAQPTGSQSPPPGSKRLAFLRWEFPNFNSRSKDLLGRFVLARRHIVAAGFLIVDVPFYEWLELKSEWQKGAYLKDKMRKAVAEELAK
inactive: [1] -0.071 | [2] 0.024 | [3] 0.018 | [4] 0.052 | [5] 0.094

TOX4 (UniProt O94842)
inactive: [1] -0.011 | [2] 0.001 | [3] -0.021 | [4] -0.019 | [5] -0.146

TFCP2 (UniProt Q12800)
inactive: [1] 0.044 | [2] -0.013 | [3] 0.004 | [4] -0.013 | [5] -0.103

UBP1 (UniProt Q9NZI7)
Sequence of UniProt Q9NZI7 (Q9NZI7 whole entry, looked up): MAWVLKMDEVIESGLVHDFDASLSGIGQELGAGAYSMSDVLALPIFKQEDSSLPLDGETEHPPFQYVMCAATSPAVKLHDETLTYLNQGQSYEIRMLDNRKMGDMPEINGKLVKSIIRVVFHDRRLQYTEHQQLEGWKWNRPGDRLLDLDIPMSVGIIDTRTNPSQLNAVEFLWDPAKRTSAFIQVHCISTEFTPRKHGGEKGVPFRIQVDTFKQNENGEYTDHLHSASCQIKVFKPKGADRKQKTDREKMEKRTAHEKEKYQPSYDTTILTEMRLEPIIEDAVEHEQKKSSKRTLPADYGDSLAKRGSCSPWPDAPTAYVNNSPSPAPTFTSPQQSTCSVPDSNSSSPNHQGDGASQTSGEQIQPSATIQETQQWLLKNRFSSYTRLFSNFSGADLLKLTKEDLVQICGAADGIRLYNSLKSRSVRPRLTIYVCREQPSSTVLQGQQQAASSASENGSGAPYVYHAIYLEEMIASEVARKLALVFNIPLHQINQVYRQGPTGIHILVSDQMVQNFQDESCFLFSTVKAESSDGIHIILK
inactive: [1] 0.082 | [2] -0.057 | [3] -0.018 | [4] 0.009 | [5] 0.056

TIMM44 (UniProt O43615)
Sequence of UniProt O43615 (O43615 whole entry, looked up): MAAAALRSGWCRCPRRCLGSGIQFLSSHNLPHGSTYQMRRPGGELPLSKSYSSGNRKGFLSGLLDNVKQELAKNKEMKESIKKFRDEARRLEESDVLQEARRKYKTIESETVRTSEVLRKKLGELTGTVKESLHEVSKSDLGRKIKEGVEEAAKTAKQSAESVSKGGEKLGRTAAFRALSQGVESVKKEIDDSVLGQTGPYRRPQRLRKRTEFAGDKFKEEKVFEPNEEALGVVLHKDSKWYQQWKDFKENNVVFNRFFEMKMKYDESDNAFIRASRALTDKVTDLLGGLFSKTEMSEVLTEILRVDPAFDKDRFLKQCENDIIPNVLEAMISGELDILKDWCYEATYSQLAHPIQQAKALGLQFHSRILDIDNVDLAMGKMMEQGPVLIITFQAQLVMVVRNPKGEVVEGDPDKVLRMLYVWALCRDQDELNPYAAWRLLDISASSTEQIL
inactive: [1] -0.062 | [2] 0 | [3] 0.034 | [4] -0.035 | [5] -0.003

THADA (UniProt Q6YHU6)
inactive: [1] -0.028 | [2] -0.016 | [3] 0.069 | [4] 0.007 | [5] 0.028

TTI1 (UniProt O43156)
inactive: [1] -0.004 | [2] -0.011 | [3] -0.004 | [4] 0.034 | [5] 0.051

TMPO (UniProt P42167)
Sequence of UniProt P42167 (P42167 whole entry, looked up): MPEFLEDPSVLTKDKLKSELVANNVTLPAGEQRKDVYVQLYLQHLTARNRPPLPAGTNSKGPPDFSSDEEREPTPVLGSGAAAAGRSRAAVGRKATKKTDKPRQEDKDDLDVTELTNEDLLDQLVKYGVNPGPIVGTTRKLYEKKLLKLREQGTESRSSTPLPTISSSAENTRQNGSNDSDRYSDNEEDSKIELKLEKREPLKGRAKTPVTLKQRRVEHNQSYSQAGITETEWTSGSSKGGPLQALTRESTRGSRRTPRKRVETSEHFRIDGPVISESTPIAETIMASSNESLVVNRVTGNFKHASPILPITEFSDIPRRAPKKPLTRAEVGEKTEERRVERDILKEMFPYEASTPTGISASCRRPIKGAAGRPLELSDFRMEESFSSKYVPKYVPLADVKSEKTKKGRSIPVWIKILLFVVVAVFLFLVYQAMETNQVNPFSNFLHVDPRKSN
inactive: [1] -0.017 | [2] 0.044 | [3] -0.042 | [4] 0.042 | [5] -0.023

TELO2 (UniProt Q9Y4R8)
inactive: [1] -0.073 | [2] -0.012 | [3] -0.019 | [4] 0.056 | [5] 0.025

TPP2 (UniProt Q5VZU9)
inactive: [1] 0.004 | [2] -0.117 | [3] 0.001 | [4] 0.034 | [5] -0.08

TCF3 (UniProt P15923)
inactive: [1] -0.029 | [2] 0.006 | [3] -0.004 | [4] -0.032 | [5] -0.08

TESC (UniProt Q96BS2)
Sequence of UniProt Q96BS2 (Q96BS2 whole entry, looked up): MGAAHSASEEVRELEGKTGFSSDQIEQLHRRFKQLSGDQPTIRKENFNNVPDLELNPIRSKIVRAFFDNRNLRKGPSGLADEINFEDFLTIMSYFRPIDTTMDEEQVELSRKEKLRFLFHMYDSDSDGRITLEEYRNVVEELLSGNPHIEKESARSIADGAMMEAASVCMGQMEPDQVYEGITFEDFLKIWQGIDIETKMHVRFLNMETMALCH
inactive: [1] 0.034 | [2] -0.131 | [3] -0.001 | [4] 0.004 | [5] 0.016

UBXN6 (UniProt Q9BZV1)
inactive: [1] -0.03 | [2] 0.027 | [3] 0.03 | [4] 0.022 | [5] 0.031

TUBAL3 (UniProt A6NHL2)
inactive: [1] -0.034 | [2] -0.051 | [3] 0.045 | [4] -0.189 | [5] -0.255

UBXN10 (UniProt Q96LJ8)
inactive: [1] -0.032 | [2] 0.048 | [3] 0.056 | [4] 0.095 | [5] 0.022

TUBA1C (UniProt Q9BQE3)
inactive: [1] 0.043 | [2] 0.03 | [3] 0.023 | [4] 0.003 | [5] -0.006

TMEM167B (UniProt Q9NRX6)
inactive: [1] 0.021 | [2] -0.032 | [3] 0.036 | [5] -0.187

TRAPPC12 (UniProt Q8WVT3)
inactive: [1] 0.005 | [2] -0.016 | [3] -0.023 | [4] 0.003 | [5] 0.015

TRNAU1AP (UniProt Q9NX07)
inactive: [1] -0.068 | [2] -0.008 | [3] 0.195 | [4] -0.025 | [5] -0.048

THEMIS2 (UniProt Q5TEJ8)
inactive: [1] 0.046 | [2] 0 | [3] 0.019 | [4] 0.052 | [5] -0.054

TTLL12 (UniProt V9GY16)
inactive: [1] 0.022 | [2] 0.606 | [3] 0.066 | [5] -0.065

TRMT12 (UniProt Q53H54)
inactive: [1] 0.104 | [2] -0.023 | [3] -0.007 | [4] -0.061 | [5] 0.076

TUBGCP4 (UniProt Q9UGJ1)
inactive: [1] -0.005 | [2] 0.019 | [3] 0.012 | [4] -0.027 | [5] -0.007

TRADD (UniProt Q15628)
Sequence of UniProt Q15628 (Q15628 whole entry, looked up): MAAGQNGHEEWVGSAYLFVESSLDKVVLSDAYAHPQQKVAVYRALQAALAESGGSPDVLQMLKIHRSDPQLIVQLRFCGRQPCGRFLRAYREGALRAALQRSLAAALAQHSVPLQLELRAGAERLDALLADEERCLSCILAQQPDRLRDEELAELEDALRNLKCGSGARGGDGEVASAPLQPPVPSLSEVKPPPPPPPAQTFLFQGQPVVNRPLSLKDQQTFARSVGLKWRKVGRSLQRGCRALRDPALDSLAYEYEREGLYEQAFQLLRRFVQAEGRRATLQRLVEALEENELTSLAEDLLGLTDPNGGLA
inactive: [1] -0.051 | [2] -0.016 | [3] 0.112 | [4] 0.05 | [5] 0.033

TUBB6 (UniProt Q9BUF5)
inactive: [1] -0.005 | [2] 0.033 | [3] 0.02 | [4] 0.017 | [5] 0.027

TMEM97 (UniProt Q5BJF2)
inactive: [1] 0.048 | [2] 0.015 | [3] -0.016 | [4] -0.081 | [5] -0.153

THOC5 (UniProt Q13769)
Sequence of UniProt Q13769 (Q13769 whole entry, looked up): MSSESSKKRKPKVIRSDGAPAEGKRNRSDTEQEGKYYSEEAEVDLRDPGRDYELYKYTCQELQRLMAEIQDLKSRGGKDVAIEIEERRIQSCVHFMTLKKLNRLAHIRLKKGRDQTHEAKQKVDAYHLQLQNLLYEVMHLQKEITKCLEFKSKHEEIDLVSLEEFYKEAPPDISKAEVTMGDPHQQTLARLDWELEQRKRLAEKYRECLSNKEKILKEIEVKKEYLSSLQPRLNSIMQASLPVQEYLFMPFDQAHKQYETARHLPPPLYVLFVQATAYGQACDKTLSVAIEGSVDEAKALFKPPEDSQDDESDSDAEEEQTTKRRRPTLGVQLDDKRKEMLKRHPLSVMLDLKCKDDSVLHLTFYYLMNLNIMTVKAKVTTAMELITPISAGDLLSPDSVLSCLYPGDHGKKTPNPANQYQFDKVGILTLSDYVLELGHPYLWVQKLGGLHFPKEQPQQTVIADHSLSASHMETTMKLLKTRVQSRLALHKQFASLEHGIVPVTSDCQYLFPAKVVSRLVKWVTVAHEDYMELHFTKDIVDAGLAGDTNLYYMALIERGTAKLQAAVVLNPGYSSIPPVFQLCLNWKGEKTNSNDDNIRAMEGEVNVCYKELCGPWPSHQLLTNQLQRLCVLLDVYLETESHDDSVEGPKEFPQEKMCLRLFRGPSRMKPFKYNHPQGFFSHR
inactive: [1] 0.026 | [2] 0.048 | [3] 0.016 | [4] -0.01 | [5] 0.006

TMOD1 (UniProt P28289)
inactive: [1] -0.003 | [2] 0.021 | [3] 0.043 | [4] 0.017 | [5] 0.002

TRIM33 (UniProt H0Y612)
inactive: [1] -0.042 | [2] 0.008 | [3] 0.05 | [4] 0.021 | [5] 0.098

TTC38 (UniProt Q5R3I4)
inactive: [1] -0.001 | [2] 0 | [3] 0.05 | [4] 0.003 | [5] 0.126

TTI2 (UniProt Q6NXR4)
inactive: [1] -0.044 | [2] 0.009 | [3] 0.033 | [4] -0.035 | [5] 0.024

TBC1D20 isoform 3 (UniProt Q96BZ9)
inactive: [1] -0.08 | [2] -0.07 | [3] 0.005 | [4] -0.007 | [5] 0.015

UBE3B (UniProt Q7Z3V4)
inactive: [1] -0.085 | [2] -0.144 | [3] -0.047 | [4] -0.045 | [5] 0.078

TDRKH (UniProt Q9Y2W6)
inactive: [1] -0.02 | [2] -0.028 | [3] 0.1 | [4] 0.005 | [5] -0.053

UBL4A (UniProt P11441)
inactive: [1] -0.029 | [2] -0.003 | [3] -0.017 | [4] 0.142 | [5] 0.073

TNPO3 (UniProt Q9Y5L0)
inactive: [1] -0.024 | [2] 0.07 | [3] -0.003 | [4] 0.009 | [5] -0.029

TLK1 isoform 2 (UniProt Q9UKI8)
inactive: [1] 0.005 | [2] -0.02 | [3] -0.026 | [4] -0.025 | [5] -0.072

TXNIP (UniProt Q9H3M7)
inactive: [1] 0.056 | [2] 0.005 | [3] 0.029 | [4] 0.016 | [5] 0.087

TIMELESS (UniProt Q9UNS1)
inactive: [1] -0.013 | [2] 0.011 | [3] 0.01 | [4] 0.012 | [5] 0.02
